The values below come from PubChem BioAssay (NCATS).

Records with an inconclusive call do not appear. A number with no mark means an inactive call. Active and inactive are the calls of the source. The call rests on the fitted dose curve; in most records, active means well fitted inhibition curve with a large enough effect; inconclusive means small, poorly fitted or top-dose-only effect; inactive means flat fitted curve, though single readings scatter.
On the % scale 0 is the no-effect control and ±100 the full control effect; potency means the concentration at half of the fitted maximal effect.

Voltage-gated inwardly rectifying potassium channel KCNH2 (Homo sapiens), sequence (Q12809 whole entry, looked up): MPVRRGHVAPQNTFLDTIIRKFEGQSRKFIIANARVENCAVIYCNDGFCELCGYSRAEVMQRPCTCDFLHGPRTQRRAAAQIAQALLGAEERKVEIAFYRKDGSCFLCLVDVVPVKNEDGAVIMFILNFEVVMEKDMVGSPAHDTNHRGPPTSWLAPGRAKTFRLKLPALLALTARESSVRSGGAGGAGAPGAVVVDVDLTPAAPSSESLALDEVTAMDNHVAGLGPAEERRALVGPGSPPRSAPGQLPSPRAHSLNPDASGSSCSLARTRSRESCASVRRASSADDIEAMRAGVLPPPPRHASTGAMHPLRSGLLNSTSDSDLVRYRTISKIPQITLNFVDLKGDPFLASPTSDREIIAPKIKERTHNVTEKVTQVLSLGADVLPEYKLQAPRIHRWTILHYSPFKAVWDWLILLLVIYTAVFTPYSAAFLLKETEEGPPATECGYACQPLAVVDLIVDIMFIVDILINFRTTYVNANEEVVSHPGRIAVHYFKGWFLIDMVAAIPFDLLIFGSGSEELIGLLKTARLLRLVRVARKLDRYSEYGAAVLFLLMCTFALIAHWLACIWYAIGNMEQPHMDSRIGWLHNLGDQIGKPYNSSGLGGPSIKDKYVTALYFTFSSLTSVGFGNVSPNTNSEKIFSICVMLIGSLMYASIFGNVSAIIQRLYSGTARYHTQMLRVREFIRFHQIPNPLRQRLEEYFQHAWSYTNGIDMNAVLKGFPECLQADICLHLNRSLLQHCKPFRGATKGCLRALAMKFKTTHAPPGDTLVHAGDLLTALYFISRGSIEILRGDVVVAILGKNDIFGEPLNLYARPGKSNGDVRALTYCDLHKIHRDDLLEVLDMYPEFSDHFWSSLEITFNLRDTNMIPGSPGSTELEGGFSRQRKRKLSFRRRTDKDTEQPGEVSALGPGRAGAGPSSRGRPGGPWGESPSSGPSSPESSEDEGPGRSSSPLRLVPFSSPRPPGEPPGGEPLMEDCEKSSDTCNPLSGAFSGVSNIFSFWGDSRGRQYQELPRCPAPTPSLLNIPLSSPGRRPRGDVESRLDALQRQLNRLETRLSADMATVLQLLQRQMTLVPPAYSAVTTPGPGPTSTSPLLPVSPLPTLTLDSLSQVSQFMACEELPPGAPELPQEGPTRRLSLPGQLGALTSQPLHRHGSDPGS

This experiment addresses Voltage-gated inwardly rectifying potassium channel KCNH2 (Homo sapiens) (UniProt Q12809). As to the kind of experiment: qHTS Assay for Small Molecule Inhibitors of the Human hERG Channel Activity (AID 588834).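 Further: lower thallium flux fluorescence means stronger hERG block; nearly all actives have a fitted effect of over 50% in size.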 On activity change, negative = inhibition: top concentration of the series differs between compounds. The following applies: U2OS BacMam hERG, FluxOR thallium flux fluorescence; series mostly up to 46.1 µM; activity change, negative = inhibition: at the top concentration. The procedure, abridged: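 Blockade is seen as reduced FluxOR thallium-flux fluorescence in U2OS cells expressing hERG from a BacMam construct, in Opti-MEM with 2% FCS. Concentration-response data fitted to the Hill equation for AC50.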
A general note: Quantitative high-throughput screening tests each substance at several concentrations.
Turning to `CO[C@H]1C[C@H](O[C@H]2[C@H](C)[C@@H](O[C@@H]3O[C@H](C)C[C@H](N(C)C)[C@H]3O)[C@@H](C)C[C@]3(CO3)C(=O)[C@H](C)[C@@H](O)[C@@H](C)[C@@H](C)OC(=O)[C@@H]2C)O[C@@H](C)[C@@H]1O`, the “activity change, negative = inhibition” value is 1.18% [at 20.6 µM].
Same read-out and setting: the result for `COC1[C@@H](O[C@@H]2O[C@H](C)[C@@H](O[C@H]3C[C@@](C)(O)[C@H](OC(=O)CC(C)C)[C@H](C)O3)[C@H](N(C)C)[C@H]2O)[C@@H](CC=O)C[C@@H](C)[C@@H](O)/C=C/C=C/C[C@@H](C)OC(=O)C[C@H]1OC(C)=O` (stereo partly specified) reads 0.454% [at 20.6 µM]; that for `CCN(CC)C(=O)[C@]1(c2ccccc2)C[C@@H]1CN`, 12.1%.
On to `CCC(Oc1ccccc1)C(=O)N[C@@H]1C(=O)N2[C@@H]1SC(C)(C)[C@@H]2C(=O)O` (stereo partly specified), for which the “activity change, negative = inhibition” value was 13.4%.
Same read-out and setting: the result for `Nc1nc(/C(=C/CC(=O)O)C(=O)N[C@@H]2C(=O)N3C(C(=O)O)=CCS[C@H]23)cs1` reads -3.49%.
`COc1ccc(C[C@H](C)NC[C@@H](O)c2ccc(O)c(NC=O)c2)cc1`: the Potency is 14.1 µM (active).
For the molecule `CC(C)=CCC/C(C)=C/CC/C(C)=C/CC/C(C)=C/CC1=C(C)C(=O)c2ccccc2C1=O`, the “activity change, negative = inhibition” value is -1.6%.
On to `CCCCCCCCCCCCCCCCCC[N+](C)(C)CCC[Si](OC)(OC)OC`, for which the “activity change, negative = inhibition” value was 0.36%.
The same measure, in the same setting: the result for `C=C1CC[C@H](O)CC1=C/C=C1\CCC[C@]2(C)[C@@H]([C@H](C)CC[C@@H](O)C(C)(C)O)CC[C@@H]12` reads 8.21%; that for `CCCCCCCCCCCCCC(=O)OCC(COP(=O)([O-])OCC[N+](C)(C)C)OC(=O)CCCCCCCCCCCCC` (stereo unspecified), 3.87%.
Regarding `CC(=O)NCCCS(=O)(=O)O`, the “activity change, negative = inhibition” value is 34.8%.
